Data: PubChem BioAssay AID651820 (National Center for Advancing Translational Sciences (NCATS), 2012)
The campaign covered roughly 340,000 compounds. About 12,000 (3.5%) were called active. Inconclusive results (about 18%) are left out. This excerpt belongs to a sample that is enriched for actives. A number with no mark means an inactive call. Calls follow the shape of the dose curve; as a rule, active = well fitted inhibition curve with a large enough effect; inconclusive = small, poorly fitted or top-dose-only effect, or another doubt; inactive = no such curve, though single readings can be large or run the other way.

Assay: qHTS Assay for Inhibitors of Hepatitis C Virus (HCV)
Conditions: Huh7.5.1 HCVcc-Cre infection, luciferase reporter, 44 h; series mostly up to 41.8 µM; activity change, negative = inhibition: at the top concentration
How it was run: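 HCVcc-Cre virus at an moi near 0.5 was added right after compound to cells cultured 4 h from seeding (1,000 cells/well). Luciferase activity was determined 44 h later, 15 min after substrate addition at RT.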
% is scaled to controls: 0 for no effect and ±100 for the full control effect; potency is read from the fitted curve at half-maximal effect.

Row | Compound | activity change, negative = inhibition | Potency
1 | COc1cc(Br)c(-c2sc(Nc3ccccc3)n[n+]2-c2ccccc2)cc1OC | 5.25% | 
2 | C[C@H](CO)N1C[C@H](C)[C@@H](CN(C)C(=O)Nc2ccc3c(c2)OCO3)Oc2c(cccc2N(C)C)C1=O | 4.83% | 
3 | CC(C)(C)OC(=O)NCCCCCNC(=O)c1[nH]cnc1C(=O)Nc1nccs1 | -1.35% | 
4 | COc1ccc(C(=O)C[n+]2ccc(C)cc2)cc1 | 11% | 
5 | NS(=O)(=O)c1ccc(CCNC(=O)CCCn2c(SCC(=O)N3CCCC3)nc3ccsc3c2=O)cc1 |  | 2 µM (active)
6 | Cc1cccc(N=C2NC(=O)/C(=C/c3cn(C)c4ccccc34)S2)c1 |  | 14.1 µM (active)
7 | Nc1nc(NCCCN2CCOCC2)nc(Nc2ccccc2)c1[N+](=O)[O-] | -9.65% | 
8 | O=C(CSc1nccn1-c1cccc(F)c1)NC1CCCC1 | -6.21% | 
9 | CCOc1cc(C(=S)N2CCOCC2)ccc1OS(=O)(=O)c1ccc(Br)cc1 |  | 10 µM (active)
10 | COc1ccccc1N1CCN(C(=O)C2Cc3ccccc3CN2C(=O)c2ccco2)CC1 (centres undefined) | 24% | 
11 | COc1ccccc1-n1c(SCC(=O)O)nc2sc3c(c2c1=O)CCC3 | 9.4% | 
12 | CC1CCN(C(=O)CCc2nnc3ccc(NCc4ccco4)nn23)CC1 | 18.5% | 
13 | O=C(COC(=O)CN1C(=O)C2CCCCC2C1=O)Nc1ccc(F)c(F)c1F (centres undefined) | 9.46% | 
14 | O=C(COC(=O)c1ccc(O)cc1O)NC(=O)c1ccccc1 | 17.8% | 
15 | COc1ccc(NC(=O)c2cnc(NS(=O)(=O)c3ccccc3)nc2)cc1 | 19.5% | 
16 | O=C(CSc1ccccn1)N1CCN(S(=O)(=O)c2ccc(Cl)cc2)CC1 | 2.37% | 
17 | CC(C)[C@@H](C(=O)OCC(=O)c1ccc2c(c1)NC(=O)CO2)N1C(=O)c2ccccc2C1=O | -2.05% | 
18 | Cc1ccc(-c2csc(NCCc3nc4cc(Cl)c(Cl)cc4n3CCOCCO)n2)cc1 | -19.6% | 
19 | Cc1cccc(OCCC(=O)OCc2csc(CC(=O)Nc3ccccc3C)n2)c1 | -5.01% | 
20 | CC1CCCN(C(=O)c2cc(-c3ccco3)nc3ccccc23)C1 (centres undefined) | 0.714% | 
21 | CC(=O)Nc1ccc(-c2csc(NC(=O)Nc3ccccc3)n2)cc1 |  | 10 µM (active)
22 | COc1cc2c(cc1OC)CN(C(C)C(=O)Nc1cccc(S(=O)(=O)N3CCOCC3)c1)CC2 (centres undefined) | -7.17% | 
23 | COc1ccc(CNc2ncnc3ccccc23)cc1 |  | 3.16 µM (active)
24 | CCOc1ccc(C(O)Cn2c(=N)n(CCN3CCCCC3)c3ccccc32)cc1 (centres undefined) |  | 10 µM (active)
25 | COc1ccc(CCN(C)C(=O)C2CCCN(Cc3ccc(OC)c(OC)c3)C2)cc1OC (centres undefined) | 2.61% | 

Row | Compound | activity change, negative = inhibition | Potency
26 | Cc1ccc(S(=O)(=O)NCCC(=O)NC2CCN(Cc3ccccc3)CC2)cc1 | -7.73% | 
27 | Cc1ccc(Cl)c(OCC(=O)N(C)CC(=O)Nc2ccc(N3CCOCC3)cc2)c1 | -13.6% | 
28 | Cc1ccc(C(=O)CSc2ccccc2C(=O)O)cc1 | 12.5% | 
29 | O=C(c1cc2cc(F)ccc2[nH]1)N1CCN(c2ccc(F)cc2)CC1 | -3.92% | 
30 | COc1ccccc1N(C)S(=O)(=O)c1ccc(C(=O)NC2CCCCCC2)cc1 |  | 11.2 µM (active)
31 | O=C(NC1C2CC3CC(C2)CC1C3)c1ccc(N2CCNCC2)c([N+](=O)[O-])c1 (centres undefined) | -6.97% | 
32 | O=C(COC(=O)Cc1c[nH]c2ccccc12)NCCc1ccccc1 | 3.54% | 
33 | CN1CCN(c2ccc(NC(=O)c3ccccc3)cc2)CC1 | 6.63% | 
34 | Cc1cccc(N2CCN(c3ccc(C(N)=O)cc3[N+](=O)[O-])CC2)c1C | 22.1% | 
35 | Cc1ccc(NC(=O)CN(C)C(=O)c2ccc(Cl)c(S(=O)(=O)NCc3ccco3)c2)cc1 | -9.16% | 
36 | CN1C(=O)[C@H]2[C@@H](/C=C/c3ccccc3)N3C(=O)CN(Cc4ccc(-c5ccccc5)cc4)C(=O)[C@@]3(C)[C@H]2C1=O | 1.62% | 
37 | O=C1NCC(c2ccccc2)(c2ccccc2)C(=O)N1 | 38.7% | 
38 | CCn1nc(NC(=O)c2ccco2)c2cc3ccc(C)cc3nc21 |  | 10 µM (active)
39 | O=C(CNC(=O)c1ccc(F)cc1)c1ccccc1 | 12.2% | 
40 | CCCn1c(N)c(N(CCOC)C(=O)C2CCCC2)c(=O)[nH]c1=O | 11.3% | 
41 | CC(NC(=O)c1ccccc1SCC(=O)N1CCCC1)c1ccccc1 (centres undefined) | 22.8% | 
42 | CCCCN(C(=O)C1CCC1)c1c(N)n(Cc2ccccc2)c(=O)[nH]c1=O | 0.645% | 
43 | Cc1ccc(C2(C)NC(=O)N(CC(=O)N3CC(=O)Nc4ccccc43)C2=O)cc1 (centres undefined) | 13.9% | 
44 | CCN(C(=O)COC(=O)c1c(C)nn(-c2ccccc2)c1Cl)c1c(N)n(Cc2ccccc2)c(=O)[nH]c1=O | -29.1% | 
45 | CCOc1ccc(CCNC(=O)CN2C(=O)NC3(CCc4ccccc43)C2=O)cc1OCC (centres undefined) | 7.59% | 
46 | Cc1ccccc1NC(=O)NNC(=O)OC(C)(C)C | 30% | 
47 | O=C(Nc1cccc(-c2cccc(Cl)c2)c1)C1CCN(C2CCC2)CC1 |  | 12.6 µM (active)
48 | COc1ccc(-c2cc(C(=O)Nc3ccccc3O)c3ccccc3n2)cc1 | -29% | 
49 | NC(N)=N/N=C/c1ccc(OCc2ccc(Cl)cc2Cl)cc1 |  | 11.2 µM (active)
